RORg inh: inhibitors of mouse ROR gamma transcriptional activity; P51450; Drosophila S2 Gal4-RORgamma UAS-luciferase reporter, 20 h; Potency, µM (doses to about 53.6 µM), hits mostly inhibitors; hit rate 5.4% among 310,000; AID 2551; also: nearly all actives have a fitted effect of over 60% in size
Target sequence (P51450 whole entry, looked up, the tested form may be a part): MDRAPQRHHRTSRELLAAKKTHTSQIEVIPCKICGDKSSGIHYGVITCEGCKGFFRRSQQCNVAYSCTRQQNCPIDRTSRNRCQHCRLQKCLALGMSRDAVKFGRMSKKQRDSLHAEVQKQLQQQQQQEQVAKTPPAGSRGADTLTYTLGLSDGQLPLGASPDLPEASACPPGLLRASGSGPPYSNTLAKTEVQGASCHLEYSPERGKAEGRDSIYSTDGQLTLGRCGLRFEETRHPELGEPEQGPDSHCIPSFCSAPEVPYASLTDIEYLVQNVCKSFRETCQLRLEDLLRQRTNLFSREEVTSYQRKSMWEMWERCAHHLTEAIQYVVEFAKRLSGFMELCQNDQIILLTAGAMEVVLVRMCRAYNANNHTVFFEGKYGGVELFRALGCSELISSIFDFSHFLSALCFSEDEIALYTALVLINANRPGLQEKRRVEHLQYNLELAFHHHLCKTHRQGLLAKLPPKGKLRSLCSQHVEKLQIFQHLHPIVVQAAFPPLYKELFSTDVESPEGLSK
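Luciferase reporter read in Schneider cells carrying Gal4-RORγ (mouse) and UAS-Photinus luciferase; cells given compound 1 h before 700 uM copper sulfate induction, then incubated 20 h at ambient temperature.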
SW480 rerep: induces DNA re-replication in SW480 colon adenocarcinoma cells | AID 624297 | Potency, µM (titrated, usually from 46.1 µM), actives largely listed as activators | hit rate 1.8% among 340,000 | SW480 DNA re-replication, Hoechst DNA content imaging, 48 h; also: nearly all actives have a fitted effect of over 55% in size
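First, 250 cells per well were seeded. Next, compound or vehicle (23 nL) was pinned in, plates sat 48 hr at 37 C. Finally Hoechst was added for 40 min before fluorescence scanning.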
VP16 counter: counter-screen for ROR gamma inhibitors: Gal4-VP16 reporter. Drosophila S2 Gal4-VP16 UAS-luciferase, luminescence, 20 h. Potency, µM (doses to about 53.6 µM), actives largely listed as inhibitors. hit rate 3.5% among 310,000;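 also: Gal4-VP16 expression switched on by copper sulfate through the metallothionein promoter; nearly all actives have a fitted effect of over 50% in size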
KB-V1 cytotox: KB-V1 MDR subline cytotoxicity. KB-V1 MDR cells viability, CellTiter-Glo, 72 h. Potency, µM (top dose mostly 46.1 µM), usual class: cytotoxic. hit rate 3.4% among 400,000; also: nearly all actives have a fitted effect of over 60% in size
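KB-V1, DMEM (no phenol red) + 10% FBS; cpd pin-transferred, titration series; 72 h, 37 degrees C; CellTiter-Glo, luminescence. Data normalized, curve-fit.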
MCF10A rereplic: induces DNA re-replication in MCF 10a normal breast cells | AID 624296 | MCF 10A DNA re-replication, Hoechst nuclear intensity, 48 h | hit rate 2.9% among 350,000 | Potency, µM (doses to about 46.1 µM), hits mostly activators; also: nearly all actives have a fitted effect of over 50% in size
KB-3-1 cytotox: kills parental KB-3-1 adenocarcinoma cells | KB-3-1 viability, CellTiter-Glo ATP luminescence, 72 h | Potency, µM (series often up to 46.1 µM), most hits filed as cytotoxic | hit rate 1.4% among 400,000; also: nearly all actives have a fitted effect of over 60% in size
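Parental KB-3-1 viability, qHTS format: 72 h compound exposure, 37 °C; CellTiter-Glo; media-only wells and DMSO plates as controls; concentration-effect fits on corrected data.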
A number is an active result; n = inactive; u = inconclusive; x = no result given; [ ] = remark or other dose. Compounds with a hit are over-represented: about 10% of the library has one in this group of screens. Calls follow the shape of the dose curve; as a rule, active = well fitted curve in the direction sought with a large enough effect; inconclusive = small, poorly fitted or top-dose-only effect, or another doubt; inactive = no such curve, though single readings can be large; an effect the other way counts as inactive or inconclusive.

SMILES	RORg inh	SW480 rerep	VP16 counter	KB-V1 cytotox	MCF10A rereplic	KB-3-1 cytotox
COc1ccc(-c2n[nH]c(=S)nc2-c2ccc(OC)cc2)cc1	7.1µM	n	u	u	n	n
Cc1c(Cl)cccc1NC(=O)Cn1cccc1	n	n	n	n	n	n
COc1ccc(Nc2ncc3c(n2)CCN(Cc2ccc(Br)s2)C3)c(OC)c1	x	x	x	n	x	n
C=CCN1C(=O)/C(=C/c2ccc(OC)cc2)S/C1=N/c1nccs1	5µM	n	n	n	n	n
CC(C)NC(=O)N1CC[C@@]2(CCCN(C(=O)c3cc(C(F)(F)F)cc(C(F)(F)F)c3)C2)C1	n	x	n	x	x	x
Cc1c(N(C)S(=O)(=O)c2ccc(Cl)c(C(=O)N3CCC(C(N)=O)CC3)c2)c(=O)n(-c2ccccc2)n1C	x	6.51µM	x	n	n	n
Cc1noc(C)c1CSCC(=O)Nc1cc(S(=O)(=O)N2CCCCC2)ccc1OC(C)C	x	n	x	n	n	n
O=S(=O)(CCOc1ccccc1)c1nc2ccccc2[nH]1	u	n	n	n	5.8µM	u
O=C(NC(=S)Nc1ccccc1N1CCOCC1)c1ccc(Br)cc1	x	n	x	n	n	n
CCN(C(=O)c1coc(=O)c2ccccc12)c1ccccc1C	x	x	x	n	x	n
CN(C)c1cc[n+](CC(=O)Nc2ccc(Cl)cc2)cc1	n	n	n	n	n	3.7µM
COc1ccc(OCC(=O)NC(=S)NNC(=O)COc2ccc(Br)cc2Cl)cc1	10µM	n	n[10 µM]	n	n	n
Cc1ccc(OCCN2CCN(c3nc(NCc4ccco4)c4ccccc4n3)CC2)cc1	n	u	n	16µM	15µM	u
O=C(CSc1ccccc1C(=O)O)NCc1ccccc1	n	n	n	n	n	n
Nc1c(C(=O)Nc2ccccc2Cl)nnn1Cc1cccc(Cl)c1	x	x	x	n	x	n
CCCn1c(=S)[nH]c2sc3c(c2c1=O)CCCC3	0.282µM	u	0.891µM	n	n	u
Cc1ccc(C(=O)/C=C/c2ccc(Br)cc2)o1	u	18µM	n	n	7.3µM	n
CCC1CCCCN1c1cc(C)nc2cc(-c3cccc(C)c3)nn12 (stereo not given)	10µM	u	n	n	3.55µM	n
CC1CCN(S(=O)(=O)c2ccc3c(ccn3CCC(=O)NCc3ccccc3F)c2)CC1	x	x	x	n	x	n
COc1ccc(-c2c/c(=N\c3nc(-c4ccccc4)c(C)s3)c3ccccc3o2)cc1O	n	u	n	5.8µM	u	5.2µM
COc1cccc(CNC(=O)Cn2c(C)c3cnn(-c4ccccc4)c(=O)c3c2C)c1	x	x	x	n	x	n
Cc1cc(C)cc(N/C(N)=N/c2nc(C)cc(C)n2)c1	n	u	n	20.6µM	u	u
CCc1ccc2oc(C(=O)NCc3ccncc3)c(C)c2c1	n	n	n	12µM	n	u
COC(=O)[C@H]1C[C@@H]1[C@H](NC(=O)c1cc(C)nn1C)c1ccccc1	n	x	n	x	x	x
O=S(=O)(Nc1nc(CN2CCOCC2)nc2sc3c(c12)CCCC3)c1cc(F)ccc1F	n	n	n	10.3µM	n	n
SMILES	RORg inh	SW480 rerep	VP16 counter	KB-V1 cytotox	MCF10A rereplic	KB-3-1 cytotox
O=C(Cn1nnc(-c2ccccc2)n1)NCC(=O)Nc1ccc(F)c(F)c1F	x	n	x	u	n	n
CCCc1cc(C(=O)NNC(=S)NCC2CCCO2)cs1 (stereo not given)	n	n	n	n	n	n
O=C(NCc1cccnc1)c1ccc(COc2ccccc2Cl)cc1	n	u	u	n	n	n
CC(=O)c1cccc(NC(=S)NC(=O)C(C)C)c1	13µM	n	n	n	n	n
Cc1ccc(C)c(N2CCN(C(=O)c3cc4c(=O)n(Cc5cccnc5)ccc4nc3C)CC2)c1	x	x	x	n	x	n
CCCCCCC(=O)N(O)C1CC(=O)N(c2ccc(Cl)cc2)C1=O (stereo not given)	u	18µM	u	n	u	n
COc1ccc(CN2C(=O)c3cccc4cccc2c34)cc1F	n	u	n	u	21µM	n
CCN(C)c1ccc(/C=N\n2nnnc2N)cc1	n	u	n	2.6µM	u	5.2µM
COc1ccc(/C=N/Nc2ncc(C(F)(F)F)cc2Cl)c(OC)c1OC	2.8µM	n	7.9µM	n	n	n
COc1c(C(=O)NC(=S)Nc2nnn(C)n2)cc2ccccc2c1Br	2.5µM	n	4µM	n	n	n
CN1/C(=C/C(=S)NC(=O)C2CCC2)C(C)(C)c2ccccc21	6.31µM	n	12.6µM	u	u	n
CCOc1ccccc1CNC(=O)c1cc2n(n1)CCCN(Cc1ccc(C)cc1)C2=O	x	x	x	n	x	n
COc1ccc(Nc2c3c(nc4c(-c5ccccc5)c(C)nn24)CCC3)cc1	3.2µM	n	3.5µM	n	n	n
O=C(/C=C/Nc1cccc(C(F)(F)F)c1)c1ccc(Oc2ncccn2)cc1	n	n	n	21µM	n	n
O=C(C[n+]1cccc2cc(Cl)ccc21)c1ccc2ccccc2c1	x	x	x	n	x	u
C=CCn1c(=S)[nH]c2ccccc2c1=O	5.62µM	n	4.47µM	u	n	n
CSc1ccccc1-c1nnc(NC(=O)Cc2ccccc2)o1	1µM	n	2.5µM	n	n	n
CC(C)c1ccc(S(=O)(=O)/N=C2/C=CC(=O)c3ccccc32)cc1	u	x	17.8µM	x	x	x
Cn1c(Cc2ccccc2)nnc1SCC(=O)Nc1ccccc1	n	n	n	n	n	n
COC(=O)N/N=C/c1ccc(-c2ccc(C)c(Cl)c2)o1	u	n	n	n	n	n
O=C(CCCCCNC(=S)Nc1ccc(Cl)cc1)C[N+](=O)[O-]	n	n	n	n	n	n
C[C@@H](O)[C@@H]1C(=O)N2C(C(=O)O)=C([C@H]3CCCO3)S[C@H]12	n	n	n	x	n	x
CCc1ccccc1NC(=O)C(=O)NCC(c1cccnc1)N1CCN(c2ccccc2F)CC1 (stereo not given)	x	x	x	n	x	n
N#CC1=C(N)C(C#N)(C#N)C(c2ccc[nH]2)C2CCCC=C12 (stereo not given)	u	n	n	u	n	n
O=C(CSc1nnc(-c2ccccc2)n1-c1ccccc1)c1cccs1	u	n	n	20.6µM	u	n
O=C(O)Cc1sc(Nc2cccc3ccccc23)nc1-c1ccc(Cl)cc1	n	n	n	n	7.3µM	n
CCC(/C=C1\Sc2ccc(OC)cc2N1CCO)=C\c1sc2ccc(OC)cc2[n+]1CCO	n	n	u	n	u	2.9µM
CCN1CCN(S(=O)(=O)c2ccc(Cl)c(C(=O)NCc3nc4ccccc4[nH]3)c2)CC1	x	10µM	x	n	u	u
C1=C(CCNCC2CC2)CCCC1	5.01µM	n	n	n	n	n

Screens (PubChem)
